# The supplement of paper PMC8728848
# This is one part of a sample in which the strongest signals are shown more often than they occur.
# B1: AT1G80310(18) (Arabidopsis thaliana), Q0WP36 (protein)
# chain: METTTTPLLPGDRSRCGWLRRRLRLKNPLSSELSGAVGDLGTFIPIVLTLTLVSNLDLSTTLIFTGFYNIATGLLFDIPMPVQPMKSIAAVAVSESPHLTPSQIAAAGASTAATLLLLGATGAMSFLYNIIPLPVVRGVQLSQGLQFAFTAIKYVRFNYDTATLKPSSSPRIWLGLDGLILALAALLFIILSTGSGNDREAEDGDLAETSSNESQSRRRRLRLLSSIPSALIVFALGLVLCFIRDPSIFKDLKFGPSKFHILRISWDDWKIGFLRAAIPQIPLSVLNSVIAVCKLSNDLFDKELSATTVSISVGVMNLIGCWFGAMPVCHGAGGLAGQYRFGARSGLSVIFLGIGKLIVGLVFGNSFVRILSQFPIGILGVLLLFAGIELAMASKDMNSKEDSFIMLVCAAVSMTGSSAALGFGCGVVLYLLLKLRTLDCSSVTLFSRSSDESQVDSEAAPRDV
# How the values were obtained:
# Experiment in all cases: glycan array binding signal (z-score within array); higher = stronger binding
# Details in all cases: glycan notation: IUPAC condensed, linker removed
# [1] = biological target: Fuc(a1-2)Gal(b1-3)GalNAc(a1-3)[Fuc(a1-2)]Gal(b1-4)GlcNAc
# Outline: (§1)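 The binding signal is a Z-score computed within each array and averaged over linkers. Arrays of the same protein sequence at different concentrations or buffers were also averaged together. Data originate from 3228 arrays in the Consortium for Functional Glycomics database, kept only where the protein sequence was available.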
# [2] = biological target: Fuc(a1-2)Gal(b1-3)[Fuc(a1-4)]GlcNAc(b1-2)Man(a1-3)[Fuc(a1-2)Gal(b1-3)[Fuc(a1-4)]GlcNAc(b1-2)Man(a1-3)]Man(b1-4)GlcNAc(b1-4)GlcNAc
# Outline: as §1
# [3] = biological target: Fuc(a1-2)Gal(b1-3)[Fuc(a1-4)]GlcNAc(b1-3)[Gal(b1-4)GlcNAc(b1-6)]Gal(b1-4)Glc
# Outline: as §1
# [4] = biological target: Fuc(a1-2)Gal(b1-4)Fuc(a1-3)]GlcNAc(b1-2)Man(a1-3)[Fuc(a1-2)Gal(b1-4)[Fuc(a1-3)]GlcNAc(b1-2)Man(a1-6)]Man(b1-4)GlcNAc(b1-4)GlcNAc
# Outline: as §1
# [5] = biological target: Fuc(a1-2)Gal(b1-4)GlcNAc(b1-2)Man(a1-3)[Fuc(a1-2)Gal(b1-4)GlcNAc(b1-2)Man(a1-6)]Man(b1-4)GlcNAc(b1-4)GlcNAc
# Outline: as §1
# [6] = biological target: Fuc(a1-2)[Gal(a1-3)]Gal(b1-3)GlcNAc
# Outline: as §1
# [7] = biological target: Fuc(a1-2)[Gal(a1-3)]Gal(b1-4)GlcNAc(b1-3)GalNAc
# Outline: as §1
# [8] = biological target: Fuc(a1-2)[GalNAc(a1-3)]Gal(b1-3)GlcNAc(b1-3)GalNAc
# Outline: as §1
# [9] = biological target: Fuc(a1-3)[Gal(b1-4)]Glc6S
# Outline: as §1
# [10] = biological target: Fuc(a1-3)[Gal(b1-4)]GlcNAc(b1-6)GalNAc
# Outline: as §1
# Fuc(b1-3)GlcNAc = biological target: Fuc(b1-3)GlcNAc
# Outline: as §1
# Gal(a1-2)Gal = biological target: Gal(a1-2)Gal
# Outline: as §1
# Gal(a1-3)Gal = biological target: Gal(a1-3)Gal
# Outline: as §1
# Gal(a1-3)Gal(b1-3)GlcNAc = biological target: Gal(a1-3)Gal(b1-3)GlcNAc
# Outline: as §1
# Gal(a1-3)Gal(b1-4)Glc = biological target: Gal(a1-3)Gal(b1-4)Glc
# Outline: as §1
# [11] = biological target: Gal(a1-3)Gal(b1-4)GlcNAc(b1-2)Man(a1-3)[Gal(a1-3)Gal(b1-4)GlcNAc(b1-2)Man(a1-6)]Man(b1-4)GlcNAc(b1-4)GlcNAc
# Outline: as §1
# Gal(a1-4)GlcNAc = biological target: Gal(a1-4)GlcNAc
# Outline: as §1
# [12] = biological target: Gal(b1-3)GalNAc(b1-4)[Neu5Ac(a2-3)]Gal(b1-4)Glc
# Outline: as §1
# [13] = biological target: Gal(b1-3)GlcNAc(b1-2)Man(a1-3)[GlcNAc(b1-4)][Gal(b1-3)GlcNAc(b1-2)Man(a1-6)]Man(b1-4)GlcNAc(b1-4)GlcNAc
# Outline: as §1
# [14] = biological target: Gal(b1-3)GlcNAc(b1-3)GalNAc
# Outline: as §1
# [15] = biological target: Gal(b1-3)[Fuc(a1-4)]GlcNAc(b1-2)Man
# Outline: as §1
# [16] = biological target: Gal(b1-3)[Fuc(a1-4)]GlcNAc(b1-2)Man(a1-3)[Gal(b1-3)[Fuc(a1-4)]GlcNAc(b1-2)Man(a1-6)]Man(b1-4)GlcNAc(b1-4)[Fuc(a1-6)]GlcNAc
# Outline: as §1
# [17] = biological target: Gal(b1-3)[GlcNAc(b1-6)]GalNAc
# Outline: as §1
# [18] = biological target: Gal(b1-4)GlcNAc(b1-2)Man(a1-3)[Gal(b1-4)GlcNAc(b1-2)Man(a1-6)][GlcNAc(b1-4)]Man(b1-4)GlcNAc(b1-4)[Fuc(a1-6)]GlcNAc
# Outline: as §1
# [19] = biological target: Gal(b1-4)GlcNAc(b1-2)Man(a1-6)Man(b1-4)GlcNAc(b1-4)GlcNAc
# Outline: as §1
# [20] = biological target: Gal(b1-4)GlcNAc(b1-2)[Gal(b1-4)GlcNAc(b1-6)]Man(a1-6)[GlcNAc(b1-4)][Gal(b1-4)GlcNAc(b1-2)[Gal(b1-4)GlcNAc(b1-4)]Man(a1-3)]Man(b1-4)GlcNAc(b1-4)[Fuc(a1-6)]GlcNAc
# Outline: as §1
# [21] = biological target: Gal(b1-4)GlcNAc(b1-3)Gal(b1-3)GalNAc
# Outline: as §1
# [22] = biological target: Gal(b1-4)GlcNAc(b1-3)Gal(b1-3)GlcNAc
# Outline: as §1
# [23] = biological target: Gal(b1-4)GlcNAc(b1-3)Gal(b1-4)GlcNAc(b1-3)Gal(b1-4)GlcNAc(b1-3)Gal(b1-4)GlcNAc(b1-2)[Gal(b1-4)GlcNAc(b1-3)Gal(b1-4)GlcNAc(b1-3)Gal(b1-4)GlcNAc(b1-3)Gal(b1-4)GlcNAc(b1-6)]Man(a1-6)[Gal(b1-4)GlcNAc(b1-3)Gal(b1-4)GlcNAc(b1-3)Gal(b1-4)GlcNAc(b1-3)Gal(b1-4)GlcNAc(b1-2)Man(a1-3)]Man(b1-4)GlcNAc(b1-4)[Fuc(a1-6)]GlcNAc
# Outline: as §1
# [24] = biological target: Gal(b1-4)GlcNAc(b1-3)Gal(b1-4)GlcNAc(b1-3)GalNAc
# Outline: as §1
binder,measurement,setting,value
B1,glycan array binding signal (z-score),[1],-0.505
same,glycan array binding signal (z-score),[2],-0.097
same,glycan array binding signal (z-score),[3],-0.71
same,glycan array binding signal (z-score),[4],4.04
same,glycan array binding signal (z-score),[5],3.83
same,glycan array binding signal (z-score),[6],2.6
same,glycan array binding signal (z-score),[7],-1.01
same,glycan array binding signal (z-score),[8],0.205
same,glycan array binding signal (z-score),[9],1.38
same,glycan array binding signal (z-score),[10],0.051
same,glycan array binding signal (z-score),Fuc(b1-3)GlcNAc,-0.095
same,glycan array binding signal (z-score),Gal(a1-2)Gal,0.558
same,glycan array binding signal (z-score),Gal(a1-3)Gal,3.63
same,glycan array binding signal (z-score),Gal(a1-3)Gal(b1-3)GlcNAc,3.82
same,glycan array binding signal (z-score),Gal(a1-3)Gal(b1-4)Glc,-0.294
same,glycan array binding signal (z-score),[11],-0.855
same,glycan array binding signal (z-score),Gal(a1-4)GlcNAc,0.748
same,glycan array binding signal (z-score),[12],-0.754
same,glycan array binding signal (z-score),[13],1.46
same,glycan array binding signal (z-score),[14],0.082
same,glycan array binding signal (z-score),[15],2.96
same,glycan array binding signal (z-score),[16],-0.645
same,glycan array binding signal (z-score),[17],0.239
same,glycan array binding signal (z-score),[18],4.28
same,glycan array binding signal (z-score),[19],-0.165
same,glycan array binding signal (z-score),[20],2.65
same,glycan array binding signal (z-score),[21],-0.393
same,glycan array binding signal (z-score),[22],1.15
same,glycan array binding signal (z-score),[23],-0.802
same,glycan array binding signal (z-score),[24],-0.75
